Source: PubChem
In the library only some 2.4% were active in any assay of this set; here they are far more common.
D2 antagonist: antagonizes the human D2 dopamine receptor. P14416. HEK293 TREx D2 cells, calcium flux, dopamine EC80. inhibition, % at 10 µM. actives 2% (n = 340,000); in the data active = inhibition above about 30%; inactive = below that, where a call was filed; note: 0% is about no effect
Target sequence (P14416 whole entry, looked up): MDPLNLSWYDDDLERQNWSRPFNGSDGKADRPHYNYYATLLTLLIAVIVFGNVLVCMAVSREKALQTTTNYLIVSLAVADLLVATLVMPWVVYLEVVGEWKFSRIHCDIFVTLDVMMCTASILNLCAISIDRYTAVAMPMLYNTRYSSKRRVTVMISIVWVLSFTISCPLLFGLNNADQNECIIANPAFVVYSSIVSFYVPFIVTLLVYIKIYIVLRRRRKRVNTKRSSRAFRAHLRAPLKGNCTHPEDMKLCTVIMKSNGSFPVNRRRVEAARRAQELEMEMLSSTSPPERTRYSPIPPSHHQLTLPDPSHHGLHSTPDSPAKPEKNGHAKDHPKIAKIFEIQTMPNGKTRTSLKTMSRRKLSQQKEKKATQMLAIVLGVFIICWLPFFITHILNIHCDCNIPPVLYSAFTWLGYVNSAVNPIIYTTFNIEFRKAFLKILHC
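Cells plated overnight at 30 C with tetracycline; no-wash calcium dye, 30–90 min RT; 10 s baseline; compound pinned; 180 s read; EC80 dopamine added; another 180 s read.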
D2 PAM-1: D2 dopamine receptor (human) potentiation; HEK293 T-REx D2, calcium flux, EC20 dopamine potentiation; P14416; actives 0.34% (n = 340,000); potentiation, % at 10 µM; AID 485347;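 active = potentiation over 3 SD above the plate norm, cut at about 30% in these data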; note: 0% is about no effect
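Primary screen. Calcium kinetics in induced HEK293 T-REx D2 cells: compound pre-addition 180 s, EC20 dopamine, 180 s more.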
D2 PAM-2: positive allosteric modulators of human D2 dopamine receptor; DiscoveRx D2 beta-arrestin cells, luminescence, 90 min; 100% = 57 uM dopamine signal; potentiation, % (concentration not given with the values); P14416; actives 0.23% (n = 360,000); in the data active = potentiation above about 50%; inconclusive = mostly about 30% to 49%
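PathHunter D2 cells, attached overnight at 37 deg C, received compound in DMSO plus dopamine at EC20 (50 nM final) for 90 min at 37 deg C. Beta-arrestin recruitment was read as luminescence after 1 h with detection reagent at ambient temperature.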
D2 ag-1: agonists of human D2 dopamine receptor (beta-arrestin) | activation, % (concentration not given with the values) | actives 0.084% (n = 360,000) | P14416 | DiscoveRx PathHunter D2 beta-arrestin, luminescence, 90 min; 100% = 57 uM dopamine signal | AID 624465; in the data active = activation above about 40%; inconclusive = between about 15% and that limit
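Agonist mode: compounds alone added to overnight-plated D2 PathHunter cells for 90 min at 37 C, with 57 uM final dopamine (EC100) defining full response. Beta-arrestin recruitment detected by chemiluminescent reagent, read after 1 h at ambient temperature.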
D2 ag-2: agonists of human D2 dopamine receptor. actives 0.53% (n = 340,000). HEK293 T-REx D2 cells, calcium flux agonist mode. activation, % at 2 µM. AID 485358;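 active = activation over 3 SD above normal in the single-dose calcium agonist read, cut at about 30% in these data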; note: 0% is about no effect
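Agonism scored from kinetic calcium signal (1 read/sec, 180 s) following compound pin transfer, after a 10 s baseline. Cells: HEK293 Trex line expressing inducible D2 receptor coupled to calcium, dye-loaded after overnight culture at 30 C.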
* hit, by the source's call; ? = inconclusive; nt = no result given.

SMILES	D2 antagonist	D2 PAM-1	D2 PAM-2	D2 ag-1	D2 ag-2
Cc1nc(N2CCN(Cc3ccc4c(c3)OCO4)CC2)c2cc(-c3ccccc3)sc2n1	4	-11	-9	5	1
O=C(CN1CCN(Cc2ccccc2)CC1)NC(=O)NC1CCCCC1	-4	13	-20	-4	0
CCc1ccccc1NC(=O)NC1CC2CCC(C1)N2Cc1cccs1 (stereo not drawn)	55*	-18	-26	-3	-1
COc1ccc(NCC(=O)N/N=C/c2c(C)nn(Cc3ccccc3)c2Cl)cc1	31*	-4	0	1	-1
Cc1ccc(S(=O)(=O)N2CCC(C(=O)OCC(=O)N(Cc3ccccc3)C(C)C)CC2)cc1C	nt	nt	-3	2	nt
CCCCn1c(NCCC)nc2c1c(=O)[nH]c(=O)n2C	2	40*	2	0	-1
COc1ccc(-n2c(SCC(=O)N3CCOCC3)nc(O)cc2=O)cc1	nt	1	10	-1	nt
CS(=O)(=O)N(CC(=O)NCc1ccccc1)C1CCCCC1	37*	-8	-3	-4	0
COc1ccc(CCNC(=O)c2cccc(-n3cnc4cccnc43)c2C)cc1OC	nt	2	nt	nt	0
Cc1ccc2c(c1)c1c(c(=O)n(-c3ccccc3C)c(=O)n1Cc1ccccc1F)n2C	nt	4	nt	nt	-1
O=C1Cc2cc(CCN3CCN(c4nsc5ccccc45)CC3)c(Cl)cc2N1	84*	-25	nt	nt	0
C=CCn1c(O)c(N=NC(=S)Nc2ccccc2F)c2ccccc21	68*	-25	-17	-8	0
CCCC12CN3CC(C)(CN(C1)C31C(=O)Nc3ccc(C)cc31)C2=O (stereo not drawn)	-15	-6	9	0	-2
COc1c(Cl)cccc1-c1cn2ccc(C)cc2n1	35*	-15	-6	3	0
COc1ccc(S(=O)(=O)N(C)C)cc1NC(=O)CSC(C)C(=O)Nc1cc(C)on1 (stereo not drawn)	72*	-27	-15	-2	0
CCOC(=O)c1ccc[n+](CC(=O)Nc2cc(C(F)(F)F)ccc2Cl)c1	52*	-9	-15	-3	0
COc1cccc(NC(=O)C2CCN(S(=O)(=O)c3c(C)noc3/C=C/c3cccs3)CC2)c1	nt	-7	nt	nt	0
COc1ccc(CN(C(=O)Nc2cc(C)ccc2C)C2CCN(C(C)=O)CC2)cc1	nt	-7	nt	nt	2
COC(=O)c1ccccc1NC(=O)NCc1ccc2c(c1)OCO2	34*	-11	-15	0	0
OCCNC(=S)Nc1ccc2nsnc2c1	31*	-7	-7	-1	0
C=CCOc1ccccc1CNCCCN1CCOCC1	-5	37*	-12	-1	0
Cn1c(=O)c2c(SCC(=O)NCc3ccco3)nc(-c3ccccc3)nc2n(C)c1=O	nt	15	nt	nt	nt
COc1cc(C(C)=O)ccc1OCC(O)CN1CCN(c2ccccn2)CC1 (stereo not drawn)	93*	-18	23	60*	78*
CN1CCN(Cc2cc(=O)oc3ccc(Cl)cc23)CC1	45*	-6	-15	-4	1
Cn1c(C(=O)Nc2ccc3c(c2)OCO3)cc2c(=O)n(C)c3ccccc3c21	15	31*	-1	-1	-1
SMILES	D2 antagonist	D2 PAM-1	D2 PAM-2	D2 ag-1	D2 ag-2
COc1ccc(C2=C(C)C(=O)N(Cc3ccc(C(=O)NCc4cccc(C)c4)cc3)S2(=O)=O)cc1	nt	-7	nt	nt	0
O=C1CCC(=O)N1CCC(c1ccc(F)cc1)c1ccco1 (stereo not drawn)	17	9	-17	-1	2
Cc1cc(N(C)Cc2ccccc2)n2nc(-c3ccc(C(C)(C)C)cc3)nc2n1	nt	0	nt	nt	0
Cc1ccc2c(c1)-c1c(cnc3cc(-c4ccc(F)cc4)nn13)CO2	nt	12	nt	nt	0
COc1ccccc1N1CCN(C(=S)Nc2ccccc2)CC1	47*	-5	-12	5	0
N#Cc1ccccc1OCC(=O)OCC(=O)NC1CC1	-1	5	-2	3	0
CC(C)(CC(=O)O)Cc1nc(-c2ccc(Cl)cc2)no1	44*	-4	-6	-3	-2
Cc1cc(C)cc(C(=O)O/N=C(\N)c2ccc(Br)cc2)c1	35*	4	64*	?	0
Cc1ccc(SCCOCCN2CC(C)OC(C)C2)cc1 (stereo not drawn)	20	21	-23	-2	0
CC(C)COCC(CN(Cc1ccccc1)c1ccccc1)N1CCCC1 (stereo not drawn)	-8	-17	-30	-5	38*
